Reference: PubChem BioAssay AID623992 (NMMLSC, 2012)
Measured potencies and affinities stand elsewhere. Active and inactive are the calls of the source.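 The calls were made as follows: active = compounds whose fitted half-maximal effective concentration for blocking dye efflux is below 100 µM; inactive = the rest.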

Target: Benomyl/methotrexate resistance protein (Candida albicans) (UniProt P28873)
Experiment: Candida albicans Mdr1 pump blockade titration – singleplex, Cherry Pick2 set, dose response (AID 623992)
Conditions: S. cerevisiae AD/CaMDR1, Nile Red efflux, flow cytometry; series mostly up to 100 µM; efflux inhibition response: at the top concentration

Sequence of Benomyl/methotrexate resistance protein (Candida albicans) (P28873 whole entry, looked up): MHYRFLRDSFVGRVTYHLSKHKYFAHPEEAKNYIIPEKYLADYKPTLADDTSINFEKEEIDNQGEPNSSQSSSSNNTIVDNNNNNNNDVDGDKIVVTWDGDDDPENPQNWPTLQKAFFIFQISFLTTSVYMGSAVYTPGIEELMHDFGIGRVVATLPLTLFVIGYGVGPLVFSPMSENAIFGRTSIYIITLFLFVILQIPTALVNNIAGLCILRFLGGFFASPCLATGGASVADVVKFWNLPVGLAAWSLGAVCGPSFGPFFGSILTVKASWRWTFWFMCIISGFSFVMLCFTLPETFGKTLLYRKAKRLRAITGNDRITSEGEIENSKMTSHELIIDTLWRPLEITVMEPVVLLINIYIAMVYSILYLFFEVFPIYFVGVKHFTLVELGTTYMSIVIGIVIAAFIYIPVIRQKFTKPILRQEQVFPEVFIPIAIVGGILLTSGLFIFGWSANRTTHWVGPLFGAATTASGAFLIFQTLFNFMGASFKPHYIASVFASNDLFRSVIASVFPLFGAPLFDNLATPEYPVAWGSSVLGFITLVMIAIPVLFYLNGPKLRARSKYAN

Efflux inhibition response, inactive:
CCN(CC)CCC(c1ccc(N(C)C)cc1)c1c(OC)cc(OC)c2ccc(=O)oc12 (stereo not given) -1.95%
NS(=O)(=O)c1ccc(N2N=C(c3ccccc3)CC2c2ccc(Br)cc2)cc1 (stereo not given) -2.11%
Cc1cccc(C2CC(c3ccccc3)=NN2c2ccc(S(N)(=O)=O)cc2)c1 (stereo not given) -2.38%
Cc1cc(C(=O)NC2CC(C)(C)Cc3c2cnn3-c2ccc(F)cc2)no1 (stereo not given) -1.32%
Cc1cccc2sc(N(CCCN(C)C)C(=O)c3ccc(Cl)s3)nc12 -0.58%
Cc1ccc(CNC(=O)C2CCC(CNc3nc(=S)[nH]c4ccccc34)CC2)cc1 (stereo not given) -0.77%
Cc1cc(C)c2sc(N(CCCN(C)C)C(=O)c3ccc(Br)s3)nc2c1 68.6%
Cc1ccc(O)c(C(=O)c2cnc3c(c2)CN(C)C(=O)N3)c1 0.89%
CC(C)C(=O)N1CCC2(CC1)Oc1ccc(Cl)cc1C(=O)C21CC(c2ccc(Cl)cc2)=NO1 (stereo not given) 22.3%
O=C(CSc1nnc(Cc2cccs2)n1Cc1ccco1)Nc1cccc(Cl)c1 -1.55%
O=C(c1ccoc1)N1CCC2(CC1)Oc1ccc(F)cc1C(=O)C21CC(c2ccc(Cl)cc2)=NO1 (stereo not given) 75.4%
CCCCCCCCCC[N+](C)(C)CC/C=C1/c2ccccc2Sc2ccc(Cl)cc21 405%
O=C(c1ccc2c(c1)OCO2)N1CCC2(CC1)Oc1ccc(F)cc1C(=O)C21CC(c2ccc(Cl)cc2)=NO1 (stereo not given) 30.5%
Cc1ccc(-c2c[n+](CC(=O)N3c4ccccc4Sc4ccccc43)c3n2CCC3)cc1 -1.07%
Cc1ccc2sc(N(CCCN(C)C)C(=O)c3ccc(Br)s3)nc2c1C -2.13%
NC1=NC[C@H](Cc2ccc(O)cc2)N1CCc1cc(C(F)(F)F)cc(C(F)(F)F)c1 -0.65%
C[C@H](CO)N1C[C@H](C)[C@@H](CN(C)S(=O)(=O)c2ccccc2)Oc2c(NC(=O)Nc3ccccc3)cccc2C1=O 51.3%
O=C(NCCc1ccc(Cl)cc1)C1CCC(CNc2nc(=S)[nH]c3ccccc23)CC1 (stereo not given) -0.35%
COc1ncccc1C(=O)NC1CCCc2c1cnn2-c1cc(C)cc(C)c1 (stereo not given) -0.48%
COc1ccc(C2CC(c3ccccc3)=NN2c2ccc(S(N)(=O)=O)cc2)cc1 (stereo not given) -1.14%
COc1cccc(-c2sc3ccc(OC)cc3c2-c2ccc(OCCN3CCOCC3)cc2)c1 156%
COc1ccc(N2CCN(C(=O)C3CCCN(c4ncnc5c4nc4n5CCCCC4)C3)CC2)cc1 (stereo not given) -1.48%
COc1cc(OC)c2ccc(=O)oc2c1C(CCN1CCCC1)c1ccc(N(C)C)cc1 (stereo not given) -0.52%
COc1ccc(CNC(=O)C(C#N)c2nc3ccccc3nc2N2CCCC2)cc1 (stereo not given) -1.31%
COc1ccc(-c2c[n+](CC(=O)N3c4ccccc4Sc4ccccc43)c3n2CCC3)cc1 -2.26%
O=C1C(Cc2ccccc2)Nc2ncnc(N3CCN(c4ccccc4)CC3)c2N1Cc1ccccc1 (stereo not given) 5.68%
CN1Cc2cc(C(=O)c3ccccc3O)cnc2NC1=O -1.55%

outcome, inactive:
COc1ccc(CNC(=O)C(C#N)c2nc3ccccc3nc2N2CCN(C)CC2)cc1 (stereo not given)
Cc1ccc(O)c(C(=O)c2cnc3c(c2)CN(CCC(C)C)C(=O)N3)c1
CC1CN(c2nc3ccccc3nc2C(C#N)C(=O)NCc2ccc3c(c2)OCO3)CC(C)O1 (stereo not given)
